From paper PMC7862700, “An all-to-all approach to the identification of sequence-specific readers for epigenetic DNA modifications on cytosine” come the findings set out here.

Assay in all cases: DAPPL (digital affinity profiling via proximity ligation, sequencing); 10 mM Tris-HCl pH 7.5, 50 mM NaCl, 1 mM DTT, 4% glycerol, room temperature, 30 min; GST-TFs on glutathione beads, 16-mer random dsDNA library, 0.1% formaldehyde crosslink after washing; high values mean tight binding
What all share (conditions): protein: recombinant; tags: N-terminal GST; dsDNA, one strand shown

For test [1], the target named is T1, FLI1 (Homo sapiens, UniProt Q01543 1-452).
T1 sequence: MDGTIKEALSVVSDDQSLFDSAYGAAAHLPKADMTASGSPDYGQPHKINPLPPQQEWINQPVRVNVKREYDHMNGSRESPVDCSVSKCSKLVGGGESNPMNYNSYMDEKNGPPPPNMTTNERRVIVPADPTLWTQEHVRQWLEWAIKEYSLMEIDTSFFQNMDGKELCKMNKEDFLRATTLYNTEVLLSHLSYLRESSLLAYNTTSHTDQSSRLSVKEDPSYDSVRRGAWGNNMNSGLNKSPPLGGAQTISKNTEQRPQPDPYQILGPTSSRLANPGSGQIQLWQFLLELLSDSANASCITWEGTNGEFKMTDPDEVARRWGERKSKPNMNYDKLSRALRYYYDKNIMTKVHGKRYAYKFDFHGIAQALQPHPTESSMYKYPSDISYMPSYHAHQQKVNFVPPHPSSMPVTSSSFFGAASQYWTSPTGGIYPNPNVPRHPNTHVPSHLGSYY
The essentials: (§1)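 Binding signal is given per hexamer as its read frequency for a factor divided by its frequency in the tag-only sample. GST-fused human transcription factors were expressed in yeast, captured on glutathione beads, barcoded with DNA and pooled with that sample, then incubated with 200 nmole of a 16-mer random double-stranded DNA library in Tris/NaCl/DTT/glycerol buffer for 30 min at room temperature. The pools were then washed, crosslinked, proximity-ligated, amplified by PCR and sequenced on an Illumina NextSeq500.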

The target of test [2] is T2, ELK1 (Homo sapiens, UniProt P19419 1-428).
T2 sequence: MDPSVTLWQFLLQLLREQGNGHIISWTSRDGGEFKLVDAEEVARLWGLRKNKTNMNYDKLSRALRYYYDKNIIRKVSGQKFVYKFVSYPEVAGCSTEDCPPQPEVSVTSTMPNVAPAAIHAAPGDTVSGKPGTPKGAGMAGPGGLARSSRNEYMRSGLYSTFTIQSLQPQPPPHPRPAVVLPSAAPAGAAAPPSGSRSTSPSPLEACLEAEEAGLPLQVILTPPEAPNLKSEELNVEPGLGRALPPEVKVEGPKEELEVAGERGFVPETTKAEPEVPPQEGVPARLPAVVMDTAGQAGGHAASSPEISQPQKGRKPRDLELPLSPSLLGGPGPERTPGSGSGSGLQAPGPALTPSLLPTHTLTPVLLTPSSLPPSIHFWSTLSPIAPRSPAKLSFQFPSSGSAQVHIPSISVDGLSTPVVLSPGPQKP
Summed up: as §1

In test [3] the target is T3, GABPA (Homo sapiens, UniProt Q06546 1-454).
T3 sequence: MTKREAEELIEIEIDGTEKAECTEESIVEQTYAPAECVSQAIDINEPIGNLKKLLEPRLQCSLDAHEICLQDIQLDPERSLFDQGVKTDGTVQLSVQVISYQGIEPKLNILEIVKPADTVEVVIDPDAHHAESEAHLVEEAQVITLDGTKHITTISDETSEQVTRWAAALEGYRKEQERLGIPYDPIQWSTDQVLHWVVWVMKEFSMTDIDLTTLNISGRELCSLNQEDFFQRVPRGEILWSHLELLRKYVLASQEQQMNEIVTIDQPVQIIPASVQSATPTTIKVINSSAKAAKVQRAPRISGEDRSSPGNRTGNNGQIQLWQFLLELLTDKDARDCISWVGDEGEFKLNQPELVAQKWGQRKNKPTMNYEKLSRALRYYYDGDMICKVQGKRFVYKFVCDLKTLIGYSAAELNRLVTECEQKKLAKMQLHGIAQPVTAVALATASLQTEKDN
Summed up: as §1

Test [4] addresses T4, ERG (Homo sapiens, UniProt P11308 1-479).
T4 sequence: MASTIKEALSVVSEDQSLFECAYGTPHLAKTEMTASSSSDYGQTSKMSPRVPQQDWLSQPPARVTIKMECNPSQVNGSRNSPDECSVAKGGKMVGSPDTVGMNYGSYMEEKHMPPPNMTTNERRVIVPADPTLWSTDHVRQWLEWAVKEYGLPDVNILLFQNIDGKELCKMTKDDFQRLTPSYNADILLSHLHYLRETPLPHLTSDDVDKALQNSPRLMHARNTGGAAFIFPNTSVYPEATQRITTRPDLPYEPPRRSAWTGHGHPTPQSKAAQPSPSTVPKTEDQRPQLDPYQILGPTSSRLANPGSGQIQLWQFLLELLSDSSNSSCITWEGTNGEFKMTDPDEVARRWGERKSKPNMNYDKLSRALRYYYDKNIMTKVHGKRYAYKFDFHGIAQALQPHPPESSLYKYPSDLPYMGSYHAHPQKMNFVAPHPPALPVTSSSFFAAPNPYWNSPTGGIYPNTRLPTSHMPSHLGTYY
The essentials: as §1

Test [5] deals with ELF1 (Homo sapiens, UniProt P32519 1-619). The essentials:
as §1

Test [6] has as its target T5, EHF (Homo sapiens, UniProt Q9NZC4 1-300).
T5 sequence: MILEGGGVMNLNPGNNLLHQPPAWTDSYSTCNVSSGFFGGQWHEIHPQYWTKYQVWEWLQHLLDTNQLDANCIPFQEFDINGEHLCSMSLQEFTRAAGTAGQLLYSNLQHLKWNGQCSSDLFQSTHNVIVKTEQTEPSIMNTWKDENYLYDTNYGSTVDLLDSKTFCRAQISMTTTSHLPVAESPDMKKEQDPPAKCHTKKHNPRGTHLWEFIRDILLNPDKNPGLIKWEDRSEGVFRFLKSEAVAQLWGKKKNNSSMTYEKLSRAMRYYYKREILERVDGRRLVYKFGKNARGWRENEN
Summed up: as §1

Test [7] deals with SPI1 (Homo sapiens, UniProt P17947 1-270). The essentials:
as §1

The target of test [8] is SPIB (Homo sapiens, UniProt Q01892 1-262). Summed up:
as §1

For test [9], the target named is T6, ELK3 (Homo sapiens, UniProt P41970 1-407).
T6 sequence: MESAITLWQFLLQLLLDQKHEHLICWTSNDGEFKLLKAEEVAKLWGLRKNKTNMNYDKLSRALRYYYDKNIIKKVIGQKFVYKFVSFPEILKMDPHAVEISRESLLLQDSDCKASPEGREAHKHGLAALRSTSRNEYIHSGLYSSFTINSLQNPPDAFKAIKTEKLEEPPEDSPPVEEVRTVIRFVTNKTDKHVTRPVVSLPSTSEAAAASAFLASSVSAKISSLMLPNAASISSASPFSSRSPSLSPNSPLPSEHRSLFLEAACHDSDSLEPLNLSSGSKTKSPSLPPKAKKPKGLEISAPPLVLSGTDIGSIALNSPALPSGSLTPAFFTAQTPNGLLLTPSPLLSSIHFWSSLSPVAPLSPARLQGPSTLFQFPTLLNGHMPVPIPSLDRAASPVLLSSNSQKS
The essentials:
as §1

Test [10] has as its target T7, FEV (Homo sapiens, UniProt Q99581 1-238).
T7 sequence: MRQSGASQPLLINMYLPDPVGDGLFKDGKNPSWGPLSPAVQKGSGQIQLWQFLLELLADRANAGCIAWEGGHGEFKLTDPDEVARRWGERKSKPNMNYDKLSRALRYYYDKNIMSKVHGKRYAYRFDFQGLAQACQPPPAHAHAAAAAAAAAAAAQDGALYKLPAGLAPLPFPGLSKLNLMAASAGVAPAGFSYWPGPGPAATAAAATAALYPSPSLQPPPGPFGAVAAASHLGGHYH
The essentials:
as §1

Test [11] has as its target ETV5 (Homo sapiens, UniProt P41161 1-510). The essentials: as §1
Test [12] concerns the target T8, SPIC (Homo sapiens, UniProt Q8N5J4 1-248).
T8 sequence: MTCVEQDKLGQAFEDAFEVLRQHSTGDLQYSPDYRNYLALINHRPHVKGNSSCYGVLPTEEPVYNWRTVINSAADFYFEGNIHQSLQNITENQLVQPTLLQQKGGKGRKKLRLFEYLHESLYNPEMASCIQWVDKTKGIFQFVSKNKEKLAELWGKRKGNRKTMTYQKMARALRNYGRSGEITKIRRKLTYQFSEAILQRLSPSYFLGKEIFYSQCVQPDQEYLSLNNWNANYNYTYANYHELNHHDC
Summed up: as §1

Test [13] addresses ELF4 (Homo sapiens, UniProt Q99607 1-663). Summed up: as §1
Test [14] addresses T9, ELK4 (Homo sapiens, UniProt P28324-2 1-405).
T9 sequence: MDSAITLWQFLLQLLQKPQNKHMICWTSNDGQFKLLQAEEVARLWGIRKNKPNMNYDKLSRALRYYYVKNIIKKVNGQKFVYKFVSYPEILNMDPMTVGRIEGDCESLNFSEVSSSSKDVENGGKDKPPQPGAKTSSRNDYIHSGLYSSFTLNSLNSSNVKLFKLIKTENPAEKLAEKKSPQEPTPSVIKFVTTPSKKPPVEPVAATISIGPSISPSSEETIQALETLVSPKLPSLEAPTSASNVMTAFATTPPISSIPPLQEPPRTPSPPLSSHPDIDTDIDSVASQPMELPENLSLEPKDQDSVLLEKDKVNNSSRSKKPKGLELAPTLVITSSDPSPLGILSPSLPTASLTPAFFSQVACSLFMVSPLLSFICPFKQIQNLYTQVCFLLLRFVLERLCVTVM
The essentials: as §1

Test [15] addresses T10, ETV2 (Homo sapiens, UniProt O00321 1-342).
T10 sequence: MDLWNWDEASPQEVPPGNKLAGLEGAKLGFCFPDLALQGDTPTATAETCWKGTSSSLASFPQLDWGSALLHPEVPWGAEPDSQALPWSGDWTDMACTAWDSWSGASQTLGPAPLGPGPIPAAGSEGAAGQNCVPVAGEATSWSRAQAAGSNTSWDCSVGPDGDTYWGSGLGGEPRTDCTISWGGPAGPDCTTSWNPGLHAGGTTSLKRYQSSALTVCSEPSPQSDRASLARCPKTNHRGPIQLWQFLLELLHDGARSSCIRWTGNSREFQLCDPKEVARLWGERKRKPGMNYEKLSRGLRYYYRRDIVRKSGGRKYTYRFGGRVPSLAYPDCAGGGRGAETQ
The essentials:
as §1

The target of test [16] is ETV1 (Homo sapiens, UniProt P50549 1-477). Summed up: as §1
Test [17] addresses T11, ELF3 (Homo sapiens, UniProt P78545 1-371).
T11 sequence: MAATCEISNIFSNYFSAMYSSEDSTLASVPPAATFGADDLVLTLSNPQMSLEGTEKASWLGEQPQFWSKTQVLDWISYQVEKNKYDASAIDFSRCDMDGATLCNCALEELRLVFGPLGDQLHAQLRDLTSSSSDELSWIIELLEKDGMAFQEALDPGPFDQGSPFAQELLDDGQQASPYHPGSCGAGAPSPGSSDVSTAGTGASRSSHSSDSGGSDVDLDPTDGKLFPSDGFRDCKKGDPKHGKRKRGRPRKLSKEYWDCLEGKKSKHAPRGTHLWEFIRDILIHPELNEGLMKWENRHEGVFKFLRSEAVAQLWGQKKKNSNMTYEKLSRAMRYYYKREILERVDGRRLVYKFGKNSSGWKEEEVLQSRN
Summed up: as §1

Test [18] deals with CRX (Homo sapiens, UniProt O43186 1-299). The essentials: as §1
Sequence of CRX (O43186 whole entry): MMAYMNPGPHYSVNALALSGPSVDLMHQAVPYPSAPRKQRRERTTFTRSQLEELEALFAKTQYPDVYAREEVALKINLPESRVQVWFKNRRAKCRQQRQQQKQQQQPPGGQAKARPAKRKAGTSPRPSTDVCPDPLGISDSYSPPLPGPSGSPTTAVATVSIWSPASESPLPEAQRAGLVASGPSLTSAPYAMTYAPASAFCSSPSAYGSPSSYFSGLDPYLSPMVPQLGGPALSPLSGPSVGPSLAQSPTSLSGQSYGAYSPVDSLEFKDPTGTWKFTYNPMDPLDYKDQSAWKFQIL

Sequence of ELF4 (Q99607 whole entry): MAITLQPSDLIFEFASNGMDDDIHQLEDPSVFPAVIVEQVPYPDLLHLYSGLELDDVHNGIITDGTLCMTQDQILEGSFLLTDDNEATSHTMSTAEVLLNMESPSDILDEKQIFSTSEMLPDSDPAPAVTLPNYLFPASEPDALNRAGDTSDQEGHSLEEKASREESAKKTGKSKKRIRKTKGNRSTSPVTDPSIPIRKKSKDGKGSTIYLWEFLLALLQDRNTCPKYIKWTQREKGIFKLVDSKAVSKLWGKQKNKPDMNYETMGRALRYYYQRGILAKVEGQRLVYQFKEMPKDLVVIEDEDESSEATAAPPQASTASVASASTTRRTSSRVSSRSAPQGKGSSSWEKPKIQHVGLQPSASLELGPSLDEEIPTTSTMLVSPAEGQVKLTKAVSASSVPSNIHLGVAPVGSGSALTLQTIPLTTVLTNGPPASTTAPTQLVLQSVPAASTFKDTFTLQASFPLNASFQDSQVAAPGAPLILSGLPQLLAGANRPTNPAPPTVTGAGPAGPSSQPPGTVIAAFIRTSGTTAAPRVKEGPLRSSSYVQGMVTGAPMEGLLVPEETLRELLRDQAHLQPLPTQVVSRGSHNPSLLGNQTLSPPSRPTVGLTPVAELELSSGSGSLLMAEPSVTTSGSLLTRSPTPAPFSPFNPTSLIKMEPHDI
Sequence of ELF1 (P32519 whole entry): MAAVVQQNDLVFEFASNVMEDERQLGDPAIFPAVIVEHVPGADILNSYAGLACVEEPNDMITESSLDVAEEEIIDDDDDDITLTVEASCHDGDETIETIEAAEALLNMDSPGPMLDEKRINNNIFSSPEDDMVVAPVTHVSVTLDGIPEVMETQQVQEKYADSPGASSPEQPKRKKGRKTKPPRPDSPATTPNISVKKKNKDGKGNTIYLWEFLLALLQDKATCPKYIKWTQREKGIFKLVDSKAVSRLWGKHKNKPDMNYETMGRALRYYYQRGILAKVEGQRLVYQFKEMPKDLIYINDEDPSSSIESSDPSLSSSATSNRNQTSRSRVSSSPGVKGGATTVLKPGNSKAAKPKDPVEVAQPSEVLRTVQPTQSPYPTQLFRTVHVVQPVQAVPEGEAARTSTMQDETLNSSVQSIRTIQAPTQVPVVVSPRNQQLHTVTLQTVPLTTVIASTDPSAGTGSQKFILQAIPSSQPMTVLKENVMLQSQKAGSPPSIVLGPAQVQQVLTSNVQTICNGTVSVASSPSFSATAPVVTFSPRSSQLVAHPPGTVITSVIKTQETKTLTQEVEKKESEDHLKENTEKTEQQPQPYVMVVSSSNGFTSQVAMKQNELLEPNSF
Sequence of SPIB (Q01892 whole entry): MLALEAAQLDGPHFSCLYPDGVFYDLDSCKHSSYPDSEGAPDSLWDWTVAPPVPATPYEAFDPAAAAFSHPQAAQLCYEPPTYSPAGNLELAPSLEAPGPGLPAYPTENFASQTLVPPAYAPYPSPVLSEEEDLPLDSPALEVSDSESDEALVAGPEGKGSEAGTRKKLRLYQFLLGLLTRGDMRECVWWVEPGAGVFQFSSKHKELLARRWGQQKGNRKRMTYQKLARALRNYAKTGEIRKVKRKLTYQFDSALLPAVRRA
Sequence of ETV5 (P41161 whole entry): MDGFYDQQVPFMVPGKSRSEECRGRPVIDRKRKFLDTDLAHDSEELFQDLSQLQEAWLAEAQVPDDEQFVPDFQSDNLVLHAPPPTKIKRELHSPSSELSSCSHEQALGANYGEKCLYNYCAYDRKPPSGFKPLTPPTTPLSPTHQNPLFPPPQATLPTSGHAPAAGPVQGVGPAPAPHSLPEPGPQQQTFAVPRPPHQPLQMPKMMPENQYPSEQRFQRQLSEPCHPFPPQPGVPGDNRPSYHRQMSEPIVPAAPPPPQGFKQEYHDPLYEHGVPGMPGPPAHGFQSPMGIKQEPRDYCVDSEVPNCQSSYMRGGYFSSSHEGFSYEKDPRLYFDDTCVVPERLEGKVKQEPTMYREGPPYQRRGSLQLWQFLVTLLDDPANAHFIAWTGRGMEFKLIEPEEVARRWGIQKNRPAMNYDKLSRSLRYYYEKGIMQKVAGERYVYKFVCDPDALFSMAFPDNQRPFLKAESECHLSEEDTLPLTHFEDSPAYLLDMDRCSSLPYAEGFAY
Sequence of ETV1 (P50549 whole entry): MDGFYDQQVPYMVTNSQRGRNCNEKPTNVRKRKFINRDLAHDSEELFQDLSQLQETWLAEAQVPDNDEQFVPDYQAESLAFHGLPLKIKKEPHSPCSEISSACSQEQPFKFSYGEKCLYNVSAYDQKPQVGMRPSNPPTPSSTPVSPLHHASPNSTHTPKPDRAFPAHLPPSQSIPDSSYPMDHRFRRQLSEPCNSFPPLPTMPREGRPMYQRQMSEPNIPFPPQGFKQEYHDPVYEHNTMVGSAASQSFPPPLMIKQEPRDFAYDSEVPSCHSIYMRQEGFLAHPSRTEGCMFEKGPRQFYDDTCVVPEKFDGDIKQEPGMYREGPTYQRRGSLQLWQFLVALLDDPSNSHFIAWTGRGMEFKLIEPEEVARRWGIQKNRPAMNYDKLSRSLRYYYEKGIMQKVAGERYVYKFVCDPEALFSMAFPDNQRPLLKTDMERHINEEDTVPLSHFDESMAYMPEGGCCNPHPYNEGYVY

Take CCCATG: the binding signal was 1.06 fold enrichment (6-mer frequency, TF over GST control) in test [1]; 1 fold enrichment (6-mer frequency, TF over GST control) in [2]; 1.22 fold enrichment (6-mer frequency, TF over GST control) in test [3]; 1.19 fold enrichment (6-mer frequency, TF over GST control) in [4]; 1.15 fold enrichment (6-mer frequency, TF over GST control) in test [5]; 1.11 fold enrichment (6-mer frequency, TF over GST control) in test [6]. Further, the binding signal in [7] is 1.14 fold enrichment (6-mer frequency, TF over GST control); in [8], 1.15 fold enrichment (6-mer frequency, TF over GST control); in test [9] it was 1.13 fold enrichment (6-mer frequency, TF over GST control); in [10] it was 1.06 fold enrichment (6-mer frequency, TF over GST control); in [11] it was 1.09 fold enrichment (6-mer frequency, TF over GST control); in test [12], 1.02 fold enrichment (6-mer frequency, TF over GST control). Moreover, the binding signal in test [13] is 1.12 fold enrichment (6-mer frequency, TF over GST control); in [14] it was 1.18 fold enrichment (6-mer frequency, TF over GST control); in [15], 1.02 fold enrichment (6-mer frequency, TF over GST control); in test [16], 1.01 fold enrichment (6-mer frequency, TF over GST control).

For the sequence TTGGGT, the binding signal in [1] was 1.02 fold enrichment (6-mer frequency, TF over GST control); in [2] it was 1.13 fold enrichment (6-mer frequency, TF over GST control); in [3] it was 1.22 fold enrichment (6-mer frequency, TF over GST control); in [5] it was 1.09 fold enrichment (6-mer frequency, TF over GST control); in [6] it was 1.04 fold enrichment (6-mer frequency, TF over GST control); in test [7], 1.02 fold enrichment (6-mer frequency, TF over GST control). For the same sequence, the binding signal in test [8] was 1.05 fold enrichment (6-mer frequency, TF over GST control); in [9], 1.16 fold enrichment (6-mer frequency, TF over GST control); in test [10], 1.07 fold enrichment (6-mer frequency, TF over GST control); in test [11] it was 1.04 fold enrichment (6-mer frequency, TF over GST control); in [12], 1.07 fold enrichment (6-mer frequency, TF over GST control); in test [13], 1.08 fold enrichment (6-mer frequency, TF over GST control). In addition, the binding signal was 1.09 fold enrichment (6-mer frequency, TF over GST control) in [14]; 1.14 fold enrichment (6-mer frequency, TF over GST control) in test [17]; 1.07 fold enrichment (6-mer frequency, TF over GST control) in [18]; 1.06 fold enrichment (6-mer frequency, TF over GST control) in [16].
